Several values for one entry are separate records, joined by “and”; a condition that tells them apart may be missing. Equal entries are not always repeated. Results filed as inconclusive are left out. Values without a mark were called inactive. Activity calls are given as the source filed them. Calls follow the shape of the dose curve; as a rule, active = well fitted curve in the direction sought with a large enough effect; inconclusive = small, poorly fitted or top-dose-only effect, or another doubt; inactive = no such curve, though single readings can be large; an effect the other way counts as inactive or inconclusive.

Test [1] relates to HaCat. Kind of test: Cytotoxic Profiling of Annotated Libraries Using Quantitative High-Throughput Screening (AID 1296008). Also: nearly all actives have a fitted effect of over 60% in size. To be noted: Five cell lines viability, CellTiter-Glo ATP luminescence, 48-72 h; max response: stronger effect = lower value. The gist of the method: (§1)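 Compounds were pin-transferred onto cells and incubated 48 or 72 hr at 37 degree Celsius, 95% humidity. CellTiter-Glo was added, plates sat 10 min at room temperature, then ATP-coupled luminescence was imaged as the viability read-out.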

Test [2] relates to KB-3-1. Described as above. To be noted: Five cell lines viability, CellTiter-Glo ATP luminescence, 48-72 h; max response: stronger effect = lower value. The gist of the method:
as §1
In general terms: Cellular ATP, detected with luciferase, serves as a proxy for viable cell number.

The subject of test [3] is NIH3T3. Described as above. To be noted: Five cell lines viability, CellTiter-Glo ATP luminescence, 48-72 h; max response: stronger effect = lower value. The gist of the method: as §1
The test system of test [4] is MKL-2. The experiment in a line: qHTS assay to identify novel small-molecules to repurpose for Merkel cell carcinoma treatment (AID 1296009). Also: nearly all actives have a fitted effect of over 60% in size. To be noted: MCC and control cell lines, CellTiter-Glo viability, 72 h; series mostly up to 46 µM. In outline: (§2)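 qHTS format: cells treated with library compounds in DMSO across 8 (NPC) or 11 (MIPE) concentrations. Readout after 72 hr at 37 degree celsius was CellTiter-Glo luminescence.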
Background: qHTS replaces the single test concentration by a dilution series.

Test [5] concerns C33A. The experiment in a line: Primary qHTS to identify gynecologic anti-cancer compounds using libraries of approved drugs and bioactive compounds (AID 1345084). Also: nearly all actives have a fitted effect of over 55% in size. To be noted: Gynecologic cancer cell panel viability, ATPlite luminescence, 48 h; series mostly up to 57.5 µM. The gist of the method: (§3)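 Cells, 1,000 per well, plated 16 h, then exposed 48 h at 37 C to compounds. Viability by ATPlite luminescence after 15 min at room temperature.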

Test [6] deals with Es-2. The description is as above. The settings on record: Gynecologic cancer cell panel viability, ATPlite luminescence, 48 h; series mostly up to 57.5 µM. The gist of the method: as §3
In test [7] the test system is HeLa. Described as above. To be noted: Gynecologic cancer cell panel viability, ATPlite luminescence, 48 h; series mostly up to 57.5 µM. In outline:
as §3

For test [8], the system named is Hek293T. Described as above. The settings on record: Gynecologic cancer cell panel viability, ATPlite luminescence, 48 h, control line for the selectivity index; series mostly up to 57.5 µM. In outline:
as §3

In test [9] the test system is OV90. The test is described as above. To be noted: Gynecologic cancer cell panel viability, ATPlite luminescence, 48 h; series mostly up to 57.5 µM. The gist of the method: as §3
In test [10] the test system is MCC-26. Kind of test: qHTS assay to identify novel small-molecules to repurpose for Merkel cell carcinoma treatment (AID 1296009). Also: nearly all actives have a fitted effect of over 60% in size. The settings on record: MCC and control cell lines, CellTiter-Glo viability, 72 h; series mostly up to 46 µM. The gist of the method:
as §2

Test [11] deals with MKL-1. Described as above. The settings on record: MCC and control cell lines, CellTiter-Glo viability, 72 h; series mostly up to 46 µM. The gist of the method: as §2
In test [12] the test system is UISO. The test is described as above. To be noted: MCC and control cell lines, CellTiter-Glo viability, 72 h; series mostly up to 46 µM. In outline:
as §2

Test [13] deals with CASKI. Kind of test: Primary qHTS to identify gynecologic anti-cancer compounds using libraries of approved drugs and bioactive compounds (AID 1345084). Also: nearly all actives have a fitted effect of over 55% in size. To be noted: Gynecologic cancer cell panel viability, ATPlite luminescence, 48 h; series mostly up to 57.5 µM. In outline:
as §3

The test system of test [14] is HACAT. The experiment in a line: qHTS assay to identify novel small-molecules to repurpose for Merkel cell carcinoma treatment (AID 1296009). Also: nearly all actives have a fitted effect of over 60% in size. The settings on record: MCC and control cell lines, CellTiter-Glo viability, 72 h; series mostly up to 44.8 µM. The gist of the method: as §2
Test [15] relates to MCC-13. The description is as above. The settings on record: MCC and control cell lines, CellTiter-Glo viability, 72 h; series mostly up to 46 µM. In outline: as §2
For test [16], the system named is WaGa. Described as above. The settings on record: MCC and control cell lines, CellTiter-Glo viability, 72 h; series mostly up to 46 µM. The gist of the method:
as §2

In test [17] the test system is CAOV3. The experiment in a line: Primary qHTS to identify gynecologic anti-cancer compounds using libraries of approved drugs and bioactive compounds (AID 1345084). Also: nearly all actives have a fitted effect of over 55% in size. The settings on record: Gynecologic cancer cell panel viability, ATPlite luminescence, 48 h; series mostly up to 57.5 µM. In outline:
as §3

Test [18] has as its system JEG-3. The test is described as above. To be noted: Gynecologic cancer cell panel viability, ATPlite luminescence, 48 h; series mostly up to 57.5 µM. The gist of the method: as §3
% is scaled to controls: 0 for no effect and ±100 for the full control effect; potency is read from the fitted curve at half-maximal effect.

On to `c1nc2nc(Nc3ccc(N4CCOCC4)cc3)nc(NC3CCCCC3)c2[nH]1`, for which the Potency is 2.64 µM (active) and 2 µM (active) in [1]; 4.18 µM (active) in test [2]; 1.48 µM (active) and 2.24 µM (active) in test [3]; 16.6 µM (active) in [4]; 2.82 µM (active) in test [7]. In addition, the Potency result in test [5], in [6], in test [8] and in [9] was “inactive” each time.
Turning to `Cc1nc(Nc2n[nH]c3c2CN(C(=O)N[C@H](CN(C)C)c2ccccc2)C3(C)C)c2sccc2n1`, the Potency in test [1] is 7.43 µM (active); in test [2], 2.35 µM (active) and 2.06 µM (active); in [3], 1.16 µM (active); in test [10] it was 14.8 µM (active); in test [11], 1.48 µM (active); in test [4], 2.64 µM (active). For the same molecule, the Potency in test [12] was 1.48 µM (active); in test [13], 7.94 µM (active); in test [6], 8.91 µM (active); in test [7] it was 8.91 µM (active); in test [8], 3.55 µM (active); in test [9], 1.58 µM (active).
Take `C[C@@H]1CN(CC(=O)Nc2ccc3c(c2)Cc2cccc(-c4cc(=O)cc(N5CCOCC5)o4)c2S3)C[C@H](C)O1`: the outcome in [1] was inactive. For the same molecule, in [2], the max response is -19.5%. For the same molecule, the Potency entry in test [14], in [15], in test [10] and in test [11] was “inactive” throughout.
Consider `CC(C)c1cc(C(=O)N2Cc3ccc(CN4CCN(C)CC4)cc3C2)c(O)cc1O`, for which the Potency in test [1] was 264 nM (active) and 206 nM (active); in [2] it was 0.0731 µM (active); in [3], 418 nM (active) and 291 nM (active); in [15], 0.469 µM (active); in test [12] it was 0.469 µM (active); in [9], 0.501 µM (active). The Potency result in [4] was “inactive”.
`COc1cc(OC2CCN(C)CC2)ccc1Nc1ncc2c(n1)n(C1CCCC1)c(=O)n2C`: the Potency in test [1] is 13.2 µM (active); in test [2], 4.18 µM (active); in test [3], 18.7 µM (active); in test [16], 23.5 µM (active). Also, the Potency entry in test [10] is “inactive”.
In the case of `OCCCNc1cc(-c2ccnc(Nc3cccc(Cl)c3)n2)ccn1`, the Potency in [1] was 105 nM (active) and 820 nM (active); in test [2] it was 118 nM (active) and 206 nM (active); in [3] it was 166 nM (active) and 580 nM (active); in test [4], 0.296 µM (active); in test [12], 0.148 µM (active); in [5], 0.562 µM (active). Besides, the Potency in [13] was 0.398 µM (active); in [6] it was 0.224 µM (active); in [7] it was 0.158 µM (active); in [8] it was 0.199 µM (active). The Potency result in test [17] was “inactive”.
As to `COc1ccc(OC)c(-c2nnc3ccc(-c4ccc(OC)c(O[C@@H]5CCOC5)c4)nn23)c1`, the Potency in [1] was 1.46 µM (active); in [2], 6.51 µM (active); in [3] it was 33.2 µM (active); in test [4], 18.7 µM (active); in [7] it was 22.4 µM (active). The Potency result in [9] is “inactive”.
Consider `CN1CC[C@@H](c2c(O)cc(O)c3c(=O)cc(-c4ccccc4Cl)oc23)[C@@H](O)C1`, for which the Potency in [1] was 0.372 µM (active); in test [2] it was 0.235 µM (active); in test [3], 0.526 µM (active); in [15] it was 0.59 µM (active); in [12], 0.264 µM (active).
Turning to `Cc1cc(N2CCOCC2)cc2[nH]c(-c3c(NC[C@@H](O)c4cccc(Cl)c4)cc[nH]c3=O)nc12`, the Potency in [1] was 4.18 µM (active) and 5.8 µM (active); in [2] it was 14.8 µM (active); in test [3], 7.43 µM (active) and 13 µM (active); in [12], 1.32 µM (active). Further, the Potency result in test [4], in test [5], in test [6] and in test [18] was “inactive” throughout.
On to `Cc1ccc(C(N)=O)cc1Nc1nccc(-c2cn(C(C)C)c3cnccc23)n1`, for which the Potency was 23.5 µM (active) in [1]; 5.8 µM (active) in [2]; 10.5 µM (active) in test [3]; 20.9 µM (active) in test [4]; 4.18 µM (active) in test [12]; 3.16 µM (active) in [5]. In addition, the Potency in test [13] is 17.8 µM (active); in test [7] it was 25.1 µM (active); in test [8], 17.8 µM (active); in [9], 17.8 µM (active). Also, the Potency result in test [18] was “inactive”.
On to `Cc1cc(Nc2cc(N3CCN(C)CC3)nc(Sc3ccc(NC(=O)C4CC4)cc3)n2)n[nH]1`, for which the Potency was 6.62 µM (active) in test [1]; 8.33 µM (active) and 8.2 µM (active) in [2]; 16.6 µM (active) and 20.6 µM (active) in test [3]. Further, the Potency entry in [4], in test [12], in test [5], in [6] and in test [18] was “inactive” throughout.
For the molecule `Cc1cc(Nc2nc(N[C@@H](C)c3ccc(F)cc3)c(C#N)cc2F)n[nH]1`, the Potency in [1] is 2.59 µM (active); in test [2] it was 1.05 µM (active) and 731 nM (active); in test [3], 3.72 µM (active) and 4.11 µM (active); in test [10], 7.43 µM (active); in [6] it was 14.1 µM (active); in [7] it was 5.62 µM (active). For the same molecule, in [5], the Potency result was “inactive”.
For `CCn1cc(-c2ccnc3[nH]c(-c4cccc(CN(C)C)c4)cc23)c(-c2ccc(NC(=O)N(C)C)cc2)n1`, the Potency in [1] was 0.0893 µM (active); in [2], 1.87 µM (active) and 63.2 nM (active); in test [3], 3.72 µM (active) and 632 nM (active); in test [11], 0.0372 µM (active); in test [4], 8.33 µM (active); in test [12], 13.2 µM (active). In addition, the Potency in test [16] was 0.0469 µM (active). The Potency result in test [5] and in test [8] was “inactive” throughout.

The values above are taken from PubChem BioAssay (NCATS).
